This is an account of results in PubChem BioAssay (Tox21).

The source made the active and inactive calls. Calls come from the whole dose curve; as a rule, active = well fitted curve in the direction sought with a large enough effect in the repeat runs; inconclusive = weak or mixed curves; inactive = flat fitted curve, though single readings scatter.
% is set by controls: 0 for no effect and ±100 for the full control effect.

The assay can be described thus: qHTS assay to test for compound auto fluorescence at 535 nm (green) in HepG2 cells (AID 720675). The settings on record: green autofluorescence 485/535 nm, 1 h; series mostly up to 91.3 µM; fluorescence, % of fluorescein control: at the top concentration. An excerpt:
National Center for Advancing Translational Sciences [NCATS]
NIH Chemical Genomics Center [NCGC]
U.S. Environmental Protection Agency [EPA]
National Institutes of Environmental Health Sciences [NIEHS]
National Toxicology Program [NTP]
U.S. Food and Drug Administration [FDA]
Compound auto fluorescence often interferes with screening of the compound library against various biological targets and signaling pathways. Some of these compounds may have fluorophoric properties. Such properties may interfere with the assay outputs resulting in false positives and/or negatives. To decrease such complications and ensure the compound activities are relevant in terms of biological response, the Tox21 10K compound library was screened for auto fluorescence.
From the fluorophores used as reporter signals in our screening assays, the auto fluorescence equivalencies of compounds against three fluorophores have been evaluated: Triamterene, Fluorescein and Rose Bengal sodium for blue, green and red fluorescence, respectively. The fluorescence intensities were measured using Excitation/Emission wavelengths at 405/460nm, 485/535nm and 540/590nm for blue, green and red labels, respectively. This assay includes the green fluorescence data.
Tox21 Assay Protocol Summary:
2,000 HepG2 cells in 5 uL of culture medium (MEM containing 10% FBS) per well were dispensed into black wall/clear bottom 1536-well plates using a Multidrop Combi Dispenser (ThermoFisher Scientific, Waltham, MA). The assay plates were incubated overnight at 37 C to allow cell attachment to the well bottom, followed by the transfer of 23 nL compound or DMSO vehicle by a pintool work station (Kalypsys , San Diego, CA). After the assay plates were incubated for 1 hr at 37 C and 5% CO2, fluorescence intensities in the assay plates were measured by an Envision (PerkinElmer, Shelton, CT) plate reader using three labels for measuring blue, green and red fluorescence at […] 460, 535 and 590 nm respectively.
For the molecule `Cc1cccc2c1cc1ccc3cccc4ccc2c1c34`, the “fluorescence, % of fluorescein control” value was 0.113% [at 95.7 µM] (inactive).

`CCCCCCCCNC(C)C(O)c1ccc(SC(C)C)cc1` (stereo not given): the “fluorescence, % of fluorescein control” value is -0.0534% [at 46 µM] (inactive).

Consider `CCOc1nc2cccc(C(=O)OC(C)OC(=O)OC3CCCCC3)c2n1Cc1ccc(-c2ccccc2-c2nn[nH]n2)cc1` (stereo not given), for which the “fluorescence, % of fluorescein control” value was 0.1% (inactive).

Regarding `NC(=NCCCCCCN=C(N)/N=C(\N)Nc1ccc(Cl)cc1)/N=C(\N)Nc1ccc(Cl)cc1`, the Potency result is “inactive”.

Turning to `Cc1cc(O)c(C(C)(C)C)cc1Sc1cc(C(C)(C)C)c(O)cc1C`, the “fluorescence, % of fluorescein control” value is 0.18% (inactive).

`Cc1c(C)c2c(c(C)c1O)CCC(C)(COc1ccc(CC3SC(=O)NC3=O)cc1)O2` (stereo not given): the Potency result is “inactive”.

For the molecule `CCCC(C)c1ccccc1O` (stereo not given), the “fluorescence, % of fluorescein control” value is 0.26% (inactive).

`CC[C@H]1O[C@]2(CC[C@@H]1C)C[C@@H]1C[C@@H](C/C=C(\C)C[C@@H](C)/C=C/C=C3\CO[C@@H]4[C@H](O)C(C)=C[C@@H](C(=O)O1)[C@]34O)O2`: the “fluorescence, % of fluorescein control” value was -0.0173% (inactive).

As for `CNCc1cc(F)ccc1Oc1ccc(Cl)c(Cl)c1`, the “fluorescence, % of fluorescein control” value was 0.0691% (inactive).

For `CC(C)n1nc(-c2cc3cc(O)ccc3[nH]2)c2c(N)ncnc21`, the “fluorescence, % of fluorescein control” value was 0.0212% [at 46 µM] (inactive).

On to `CSc1ccc(C(=O)c2[nH]c(=O)[nH]c2C)cc1`, for which the “fluorescence, % of fluorescein control” value is 0.0874% [at 46 µM] (inactive).

`CCN(CC)CCNC(=O)c1c(C)[nH]c(/C=C2\C(=O)Nc3ccc(F)cc32)c1C`: the “fluorescence, % of fluorescein control” value is 2.3% [at 46 µM] (inactive).

Regarding `CCCCN(CCCC)C(=O)N(CCCC)CCCC`, the “fluorescence, % of fluorescein control” value was -0.0005% (inactive).

As to `CN(C)c1ccc(SC#N)cc1`, the “fluorescence, % of fluorescein control” value is -0.0644% (inactive).

Turning to `O=C(Nc1cccc(C(F)(F)F)c1)c1cc(Br)cc(Br)c1O`, the Potency result is “inactive”.

In the case of `CCC1OCC(COc2ccc(Oc3ccccc3)cc2)O1` (stereo not given), the “fluorescence, % of fluorescein control” value is 0.0367% (inactive).

Take `Oc1cccc(-c2c3nc(c(-c4cccc(O)c4)c4ccc([nH]4)c(-c4cccc(O)c4)c4nc(c(-c5cccc(O)c5)c5ccc2[nH]5)CC4)C=C3)c1`: the Potency entry is “inactive”.

On to `Cc1cc(=O)oc2cc(N(C)C)ccc12`, for which the “fluorescence, % of fluorescein control” value is 0.0595% (inactive).

Turning to `CCCCCCCC[N+](CCCCCCCC)(CCCCCCCC)CCCCCCCC`, the “fluorescence, % of fluorescein control” value is 0.124% (inactive).

As for `O=c1[nH]sc2ccccc12`, the “fluorescence, % of fluorescein control” value is -0.0091% (inactive).

`CCC1=C[C@@H]2CN(C1)Cc1c([nH]c3ccccc13)[C@@](C(=O)OC)(c1cc3c(cc1OC)N(C)[C@H]1[C@@](O)(C(=O)OC)[C@H](OC(C)=O)[C@]4(CC)C=CCN5CC[C@]31[C@@H]54)C2`: the “fluorescence, % of fluorescein control” value was -0.182% [at 46 µM] (inactive).

Consider `Cn1cc(C(=O)[C@@H]2CCc3nc[nH]c3C2)c2ccccc21`, for which the “fluorescence, % of fluorescein control” value was -0.0416% [at 46 µM] (inactive).

As for `CCc1cc(SCc2sc(-c3ccc(C(F)(F)F)cc3)nc2CN2CCN(c3ccc(OC)cc3)CC2)ccc1OCC(=O)O`, the “fluorescence, % of fluorescein control” value was -0.0047% (inactive).

As for `Oc1ccc(Cl)cc1Sc1cc(Cl)ccc1O`, the Potency entry was “inactive”.

In the case of `CCCC/C=C/CCCCO`, the “fluorescence, % of fluorescein control” value was -0.026% (inactive).

As to `CCCCCCOC(=O)c1ccc(O)cc1`, the Potency entry is “inactive”.

With `CCCCN1CCCC[C@H]1C(=O)Nc1c(C)cccc1C`, the “fluorescence, % of fluorescein control” value is -0.0395% [at 46 µM] (inactive).

Turning to `O=c1cccccc1O`, the “fluorescence, % of fluorescein control” value was 0.0061% [at 95.7 µM] (inactive).

For `CS(=O)(=O)CCNCc1ccc(-c2ccc3ncnc(Nc4ccc(OCc5cccc(F)c5)c(Cl)c4)c3c2)o1`, the “fluorescence, % of fluorescein control” value was 0.0133% [at 46 µM] (inactive).

Turning to `Cc1cc(C2CCCCC2)n(O)c(=O)c1`, the fluorescence, % of fluorescein control is -0.0302% [at 18.6 µM] (inactive).

With `C/C=C1/C(=O)C[C@H]2[C@@H]3CCC4=CC(=O)CC[C@]4(C)[C@H]3CC[C@]12C`, the “fluorescence, % of fluorescein control” value was 0.0437% (inactive).

As to `NC(=O)N1C(=O)C(C(=O)c2cc(Cl)cs2)c2cc(F)c(Cl)cc21` (stereo not given), the “fluorescence, % of fluorescein control” value is 0.0114% (inactive).

As for `CC(=O)OCC(C)OC(C)=O` (stereo not given), the “fluorescence, % of fluorescein control” value was -0.202% (inactive).

Turning to `C[C@H]1[C@H]2CC[C@H]3[C@@H]4CC=C5C[C@@H](N(C)C)CC[C@]5(C)[C@H]4CC[C@]23CN1C`, the “fluorescence, % of fluorescein control” value was -0.0501% [at 46 µM] (inactive).

Take `C=CC(=O)OCC(CO)(COCC(COC(=O)C=C)(COC(=O)C=C)COC(=O)C=C)COC(=O)C=C`: the “fluorescence, % of fluorescein control” value was -0.009% (inactive).

For the molecule `COC(=O)C1=C(C)NC(C)=C(C(=O)OCC(C)C)C1c1ccccc1[N+](=O)[O-]` (stereo not given), the Potency entry was “inactive”.

As to `C/C=C(\C)C(=O)OCc1ccccc1`, the “fluorescence, % of fluorescein control” value was 0.0071% (inactive).

With `CCCCCCCCCCCCCCCS(=O)(=O)Oc1ccccc1`, the “fluorescence, % of fluorescein control” value is 0.0183% [at 46 µM] (inactive).

As to `O=C1C=CC(=O)N1c1ccc(Cc2ccc(N3C(=O)C=CC3=O)cc2)cc1`, the “fluorescence, % of fluorescein control” value was 0.044% (inactive).

Turning to `CCC(C)Nc1ccc(NC(C)CC)cc1` (stereo not given), the “fluorescence, % of fluorescein control” value was 0.476% [at 95.7 µM] (inactive).
